Measured values from PubChem BioAssay (Tox21).
“And” between values parts separate entries of the source, which are not always exact repeats. Equal entries are not always repeated. Results filed as inconclusive are left out. Some structures have more than one record in an assay (separate samples or runs), and their calls can disagree. The source made the active and inactive calls. Unless noted, calls follow the shape of the dose curve; as a rule, active = well fitted curve in the direction sought with a large enough effect in the repeat runs; inconclusive = weak or mixed curves; inactive = no such curve, though single readings can be large; an effect the other way counts as inactive or inconclusive.

Legend:
[1] = biological target: Thyrotropin receptor (Homo sapiens) (UniProt P16473); assay: qHTS assay to identify small molecule agonists of the thyroid stimulating hormone receptor (TSHR) signaling pathway (AID 1224843; calls by dose curve; also: nearly all actives have a fitted effect of over 45% in size)
Sequence of Thyrotropin receptor (Homo sapiens) (P16473 whole entry, looked up): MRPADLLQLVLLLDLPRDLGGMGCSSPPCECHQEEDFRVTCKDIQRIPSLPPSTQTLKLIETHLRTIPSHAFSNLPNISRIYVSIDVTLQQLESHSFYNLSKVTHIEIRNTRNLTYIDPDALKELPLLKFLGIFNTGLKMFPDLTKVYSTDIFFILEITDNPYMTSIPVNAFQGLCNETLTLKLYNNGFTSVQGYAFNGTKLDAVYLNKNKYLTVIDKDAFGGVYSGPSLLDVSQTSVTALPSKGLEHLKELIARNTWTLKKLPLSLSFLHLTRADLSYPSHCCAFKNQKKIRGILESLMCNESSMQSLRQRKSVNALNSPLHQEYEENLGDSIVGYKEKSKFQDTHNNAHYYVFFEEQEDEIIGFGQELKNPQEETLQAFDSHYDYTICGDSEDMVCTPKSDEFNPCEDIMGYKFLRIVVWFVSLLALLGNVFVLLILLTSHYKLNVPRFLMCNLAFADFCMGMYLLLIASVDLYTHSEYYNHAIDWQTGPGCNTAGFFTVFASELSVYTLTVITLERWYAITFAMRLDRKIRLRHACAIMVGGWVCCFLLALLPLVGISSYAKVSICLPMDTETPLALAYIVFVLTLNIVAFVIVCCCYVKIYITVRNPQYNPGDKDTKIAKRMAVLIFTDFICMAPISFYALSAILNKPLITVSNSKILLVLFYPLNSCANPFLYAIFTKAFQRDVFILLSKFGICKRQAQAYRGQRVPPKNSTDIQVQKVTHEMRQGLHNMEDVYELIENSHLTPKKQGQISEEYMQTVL
How it was run: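 HEK293/TSHR, 800 cells/well; cpd 30 min RT; add cAMP-d2 + anti-cAMP-cryptate, 1 h RT; fluorescence read on plate reader. 15-pt titration, n=3.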

[2] = qHTS assay to identify small molecule agonists of the hypoxia (HIF-1) signaling pathway - cell viability counter screen (AID 1224844; calls by dose curve; also: nearly all actives have a fitted effect of over 50% in size)
How it was run: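 Cytotoxicity was measured in parallel with the HRE-driven beta-lactamase readout: after 17 hrs of compound exposure at 37C, HRE-bla ME-180 cells received CellTiter-Glo and luminescence was recorded 30 min later.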

[3] = qHTS assay to identify small molecule agonists of H2AX (AID 1224845; active = well fitted activation curve with a large enough effect in the signal ratio in the repeat runs, not every such curve was filed as active; the % refers to the signal ratio)
How it was run: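 Wild-type CHO-K1 cells, plated overnight, exposed 3hr at 37C to 15 concentrations (0.76% DMSO final). Lysed, then HTRF anti-pH2AX (S139) cryptate and anti-H2AX-d2 antibodies, 24 hr room temperature; 665/620 nm emission read.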

[4] = qHTS assay to identify small molecule agonists of the hypoxia (HIF-1) signaling pathway (AID 1224846; active = well fitted activation curve with a large enough effect in the signal ratio in the repeat runs, not every such curve was filed as active; the % refers to the signal ratio)
How it was run: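 Compounds from the Tox21 10K library, dissolved in DMSO, are tested for induction of a hypoxia response element–controlled beta-lactamase reporter in ME-180 cells. Exposure lasts 17 hrs at 37C after a 5 hr settling period, followed by CCF4-AM FRET substrate.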

[5] = qHTS assay to identify small molecule agonists of H2AX - cell viability counter screen (AID 1224847; calls by dose curve; also: top concentration of the series differs between compounds; nearly all actives have a fitted effect of over 30% in size)
How it was run: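 Cytotoxicity counter screen in wild-type CHO-K1 cells: a 3 hr compound treatment at 37C across 15 concentrations, followed by CellTiter-Glo luminescence to gauge viable cells.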

[6] = qHTS RealTime-Glo MT Cell Viability Assay in HepG2 cells - 24 hour (AID 1224867); also: nearly all actives have a fitted effect of over 50% in size
How it was run: (§1)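 HepG2 cells (600/well) were dispensed with RealTime-Glo reagents, incubated 5 h at 37 °C, then treated with compounds in DMSO for up to 40 h. Nonlytic NanoLuc luminescence reflecting viable cells was read at each stated time point.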

[7] = qHTS RealTime-Glo MT Cell Viability Assay in HEK293 cells - 32 hour (AID 1224868); also: top concentration of the series differs between compounds; nearly all actives have a fitted effect of over 50% in size
How it was run: (§2)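 HEK293 cells seeded with NanoLuc/prosubstrate reagent, rested 5 h at 37 C, then dosed and kept at 37 C up to 40 h. Nonlytic real-time luminescence from viable cells read at 0, 8, 16, 24, 32 and 40 h.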

[8] = A CellTox Green Cytotoxicity Assay to monitor cytotoxicity in HEK293 cells - 0 hour (AID 1224869); also: nearly all actives have a fitted effect of over 50% in size
How it was run: (§3)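 Cells (HEK293, 600/well) and dye reagent are dispensed together. After 5 h at 37 C, 23 nL compound is pinned in. Plates stay at 37 C for 40 h with fluorescence read at 0h, 8h, 16h, 24h, 32h and 40h.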

[9] = qHTS RealTime-Glo MT Cell Viability Assay in HepG2 cells - 40 hour (AID 1224870); also: nearly all actives have a fitted effect of over 50% in size
How it was run: (§4)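 HepG2 cells (600/well) mixed with RealTime-Glo MT reagent, settled 5 h at 37 C/5% CO2 before compound addition. Nonlytic NanoLuc luminescence from viable-cell prosubstrate reduction read repeatedly during 40 h treatment at 37 C.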

[10] = A CellTox Green Cytotoxicity Assay to monitor cytotoxicity in HEK293 cells - 40 hour (AID 1224871); also: nearly all actives have a fitted effect of over 45% in size
How it was run: as §3

[11] = qHTS RealTime-Glo MT Cell Viability Assay in HEK293 cells - 16 hour (AID 1224872)
How it was run: as §2

[12] = qHTS RealTime-Glo MT Cell Viability Assay in HEK293 cells - 40 hour (AID 1224874); conditions: RealTime-Glo luminescence; max response: stronger effect = lower value; also: nearly all actives have a fitted effect of over 50% in size; also: potency is read from the fitted curve at half-maximal effect
How it was run: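 Real-time viability in HEK293: signal arises when living cells convert a prosubstrate for NanoLuc in the medium, so luminescence tracks viable cell number. Compound (23 nL, DMSO) added 5 h post-seeding; kinetic reads at 0–40 h, 37 C.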

[13] = A CellTox Green Cytotoxicity Assay to monitor cytotoxicity in HEK293 cells - 24 hour (AID 1224875); also: series mostly up to about 77 µM; nearly all actives have a fitted effect of over 45% in size
How it was run: as §3

[14] = A CellTox Green Cytotoxicity Assay to monitor cytotoxicity in HepG2 cells - 16 hour (AID 1224876); also: nearly all actives have a fitted effect of over 45% in size
How it was run: (§5)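 Cells and non-lytic dye reagent are dispensed together (600 HepG2 cells/well) and incubated 5 h before DMSO compound transfer. Kinetic fluorescence is then recorded in the same wells during 40 h at 37 C.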

[15] = qHTS RealTime-Glo MT Cell Viability Assay in HepG2 cells - 32 hour (AID 1224877); also: nearly all actives have a fitted effect of over 55% in size
How it was run: as §1

[16] = A CellTox Green Cytotoxicity Assay to monitor cytotoxicity in HepG2 cells - 24 hour (AID 1224878); also: nearly all actives have a fitted effect of over 45% in size; also: potency is read from the fitted curve at half-maximal effect
How it was run: as §5

[17] = A CellTox Green Cytotoxicity Assay to monitor cytotoxicity in HepG2 cells - 40 hour (AID 1224879); also: nearly all actives have a fitted effect of over 40% in size; also: potency is read from the fitted curve at half-maximal effect
How it was run: as §5

[18] = qHTS RealTime-Glo MT Cell Viability Assay in HepG2 cells - 8 hour (AID 1224873); also: nearly all actives have a fitted effect of over 55% in size
How it was run: as §4

[19] = qHTS assay to identify small molecule antagonists of the estrogen related receptor (ERR) signaling pathway from Tox21 library (AID 1224848); also: nearly all actives have a fitted effect of over 50% in size
How it was run: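 Compounds dissolved in DMSO are pin-transferred onto ERR reporter cells (2,000 per well) that have settled for 6 h at 37 C. Plates then incubate 18 h at 37 C before ONE-Glo luciferase reagent and a luminescence read 30 min later.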
% is scaled to controls: 0 for no effect and ±100 for the full control effect.

Nc1ccc(N)cc1
inactive: Potency [1] | Potency [2] | Potency [3] | outcome [4] | Potency [5] | outcome [6] | Potency [7] | Potency [8] | outcome [9] | Potency [10] | outcome [11] | max response [12] 13.6% and -13% | Potency [13] | Potency [14] | outcome [15] | Potency [16] | Potency [17]

O=[N+]([O-])c1ccc(Cl)cc1
inactive: Potency [1] | Potency [2] | outcome [4] | Potency [5] | outcome [6] | Potency [7] | Potency [8] | outcome [9] | Potency [10] | outcome [11] | outcome [18] | max response [12] 4.49% and 2.44% | Potency [13] | outcome [15] | Potency [16] | Potency [17]

FC(F)(F)c1ccc(Cl)cc1
inactive: Potency [1] | Potency [2] | Potency [3] | outcome [4] | Potency [5] | outcome [6] | Potency [7] | Potency [8] | outcome [9] | Potency [10] | outcome [11] | outcome [18] | max response [12] 3.01% and 8.11% | Potency [13] | outcome [15] | Potency [16] | Potency [17]

CC(=O)/C=C/c1ccccc1
inactive: Potency [1] | Potency [2] | Potency [3] | outcome [4] | Potency [5] | outcome [6] | Potency [8] | outcome [9] | Potency [10] | outcome [11] | max response [12] 7.83% and 3.04% and 5.74% | Potency [13] | Potency [14] | outcome [15] | Potency [16] | Potency [17]

c1ccc2c(c1)CCCC2
inactive: Potency [1] | Potency [2] | outcome [4] | Potency [5] | outcome [6] | Potency [7] | Potency [8] | outcome [9] | Potency [10] | outcome [11] | outcome [18] | max response [12] 1.92% and 10.6% | Potency [13] | Potency [14] | outcome [15] | Potency [16] | Potency [17]

CNC(=O)O/N=C/C(C)(C)SC
inactive: Potency [1] | Potency [2] | outcome [4] | Potency [5] | Potency [19] | outcome [6] | Potency [8] | outcome [9] | Potency [10] | outcome [11] | max response [12] 6.31% and 4.21% | Potency [13] | Potency [14] | outcome [15] | Potency [16] | Potency [17]

C=CC#N
inactive: Potency [1] | Potency [2] | outcome [4] | Potency [5] | Potency [19] | outcome [6] | Potency [7] | Potency [8] | outcome [9] | Potency [10] | outcome [11] | outcome [18] | max response [12] -6.45% and -0.644% | Potency [13] | Potency [14] | outcome [15] | Potency [16] | Potency [17]

O=[N+]([O-])c1cc([As](=O)(O)O)ccc1O
inactive: Potency [1] | Potency [2] | outcome [4] | Potency [5] | Potency [19] | outcome [6] | Potency [8] | outcome [9] | Potency [10] | outcome [11] | outcome [18] | max response [12] 6.64% and -3.36% and 2.24% | Potency [13] | outcome [15] | Potency [16] | Potency [17]

Sc1ccccc1
inactive and 43.6 µM (active): Potency [16] | Potency [17]
inactive: Potency [1] | Potency [2] | Potency [3] | outcome [4] | Potency [5] | outcome [6] | Potency [8] | outcome [9] | Potency [10] | outcome [11] | outcome [18] | max response [12] 0.339% and -2.23% and -0.106% | Potency [13] | outcome [15]
active: Potency [12] 39.4 µM

CNC(=O)O/N=C/C(C)(C)S(C)=O (stereo not given)
inactive: Potency [1] | Potency [2] | Potency [3] | outcome [4] | Potency [5] | outcome [6] | Potency [7] | Potency [8] | outcome [9] | Potency [10] | outcome [11] | outcome [18] | max response [12] 16.8% and -17.7% | Potency [13] | outcome [15] | Potency [16] | Potency [17]

Cc1cccc(C)c1N
inactive: Potency [1] | Potency [2] | outcome [4] | Potency [5] | outcome [6] | Potency [7] | Potency [8] | outcome [9] | Potency [10] | outcome [11] | max response [12] -0.963% and 19.7% | Potency [13] | Potency [14] | outcome [15] | Potency [16] | Potency [17]

CN(C)C(=O)Cl
inactive: Potency [1] | Potency [2] | Potency [3] | outcome [4] | Potency [5] | Potency [19] | outcome [6] | Potency [8] | outcome [9] | Potency [10] | outcome [11] | max response [12] 1.46% and 5.01% | Potency [13] | Potency [14] | outcome [15] | Potency [16] | Potency [17]

O=C/C=C/c1ccccc1
inactive: Potency [1] | Potency [2] | Potency [3] | outcome [4] | Potency [5] | outcome [6] | Potency [7] | Potency [8] | outcome [9] | Potency [10] | outcome [11] | outcome [18] | max response [12] -0.971% and 11.8% and 2.22% | Potency [13] | outcome [15] | Potency [16] | Potency [17]

CN(C)C(=O)Nc1cccc(C(F)(F)F)c1
inactive: Potency [1] | Potency [2] | Potency [3] | outcome [4] | Potency [5] | outcome [6] | Potency [7] | Potency [8] | outcome [9] | Potency [10] | outcome [11] | outcome [18] | max response [12] -22.8% and -6.94% | Potency [13] | Potency [14] | outcome [15] | Potency [16] | Potency [17]
